# Measured values published in PubChem BioAssay (Tox21).
# Results filed as inconclusive are left out. Entries that show only a call come without a potency. The source made the active and inactive calls. Unless noted, the call rests on the fitted dose curve; in most records, active means well fitted curve in the direction sought with a large enough effect in the repeat runs; inconclusive means weak or mixed curves; inactive means no such curve, though single readings can be large; an effect the other way counts as inactive or inconclusive.
# How the values were obtained:
# [1] = qHTS assay to test for compound auto fluorescence at 535 nm (green) in HEK293 cells (AID 720680); further: potency means the concentration at half of the fitted maximal effect
# [2] = qHTS assay to test for compound auto fluorescence at 535 nm (green) in HEK293 cell free culture (AID 720682); further: potency means the concentration at half of the fitted maximal effect
# Summary of the method: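 Each library compound, or DMSO control, is added by pintool to medium alone, comprising DMEM and 10% FBS. Emission at 535 nm following 485 nm excitation is quantified against fluorescein.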
# [3] = qHTS assay to test for compound auto fluorescence at 590 nm (red) in HEK293 cell free culture (AID 720683)
# Summary of the method: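 Tox21 10K library compounds were pinned into cell-free DMEM with 10% FBS and fluorescence was read at excitation 540 nm. Activity is expressed as Rose Bengal sodium equivalency.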
# [4] = qHTS assay to test for compound auto fluorescence at 590 nm (red) in HepG2 cell free culture (AID 720684)
# Summary of the method: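 Measured in medium alone (MEM containing 10% FBS) following pintool addition of compound; emission at 590 nm with 540 nm excitation, referenced to Rose Bengal sodium.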
# [5] = qHTS assay to test for compound auto fluorescence at 460 nm (blue) in HepG2 cell free culture (AID 720685)
# Summary of the method: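 Compound (23 nL) or DMSO pinned into cell-free MEM with 10% FBS; blue fluorescence read at 405/460 nm excitation/emission, expressed as auto-fluorescence equivalency to triamterene.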
# [6] = qHTS assay to test for compound auto fluorescence at 535 nm (green) in HepG2 cell free culture (AID 720686); further: potency means the concentration at half of the fitted maximal effect
# [7] = qHTS assay to test for compound auto fluorescence at 460 nm (blue) in HepG2 cells (AID 720687)
# Summary of the method: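 Cells (2,000/well in MEM with 10% FBS) attached overnight at 37 C, then were exposed to compound or DMSO for 1 hr at 37 C, 5% CO2. Fluorescence read at Ex/Em 405/460 nm, expressed as triamterene-equivalent signal.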
# [8] = target: Glucocorticoid receptor (Homo sapiens) (UniProt P04150); experiment: qHTS assay to identify small molecule agonists of the glucocorticoid receptor (GR) signaling pathway (AID 720691; active means well fitted activation curve with a large enough effect in the signal ratio in the repeat runs, not every such curve was filed as active; the % refers to the signal ratio); conditions: GR-bla HeLa, beta-lactamase reporter ratio, 18 h; activation: at 62.4 µM (top of the series)
# Summary of the method: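 Fluorescence intensity from LiveBLAzer B/G FRET substrate (2 h, room temperature) reports beta-lactamase expression driven by the glucocorticoid response element in GR-bla HeLa cells after 18 h compound exposure at 37 C.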
# [9] = qHTS assay to identify small molecule antagonists of the glucocorticoid receptor (GR) signaling pathway - cell viability counter screen (AID 720693); further: nearly all actives have a fitted effect of over 55% in size; further: potency means the concentration at half of the fitted maximal effect
# [10] = qHTS assay for identifying genotoxic compounds that show differential cytotoxicity against isogenic chicken DT40 cell lines with known DNA damage response pathways - wild type cell line (AID 743012); further: nearly all actives have a fitted effect of over 60% in size; further: potency means the concentration at half of the fitted maximal effect
# Summary of the method: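 Wild type DT40, 300 cells/well, ~0.5 h settle at 37 C/5% CO2; compounds in DMSO added by pintool; 40 h at 37 C/5% CO2; CellTiter-Glo, 30 min RT; luminescence.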
# [11] = qHTS assay for identifying genotoxic compounds that show differential cytotoxicity against isogenic chicken DT40 cell lines with known DNA damage response pathways - Rev3 mutant cell line (AID 743014); further: nearly all actives have a fitted effect of over 55% in size; further: potency means the concentration at half of the fitted maximal effect
# [12] = qHTS assay for identifying genotoxic compounds that show differential cytotoxicity against isogenic chicken DT40 cell lines with known DNA damage response pathways - Rad54/Ku70 mutant cell line (AID 743015); further: nearly all actives have a fitted effect of over 60% in size; further: potency means the concentration at half of the fitted maximal effect
# [13] = qHTS assay to identify small molecule antagonists of the androgen receptor (AR) signaling pathway - cell viability counter screen (AID 743033; further: nearly all actives have a fitted effect of over 45% in size; further: potency means the concentration at half of the fitted maximal effect)
# [14] = target: Androgen receptor (Homo sapiens) (UniProt P10275); experiment: qHTS assay to identify small molecule agonists of the androgen receptor (AR) signaling pathway using the MDA cell line (AID 743040; further: nearly all actives have a fitted effect of over 20% in size)
# Summary of the method: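 Luminescence from ONE-Glo, read after 30 min at room temperature, reflects MMTV-driven luciferase in MDA-kb2 cells (AR- and GR-responsive). Treatment lasted 16 h at 37C, 0% CO2.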
# [15] = target: Androgen receptor (Homo sapiens) (UniProt P10275); experiment: qHTS assay to identify small molecule antagonists of the androgen receptor (AR) signaling pathway using the MDA cell line (AID 743042; further: nearly all actives have a fitted effect of over 55% in size; further: potency means the concentration at half of the fitted maximal effect)
# Summary of the method: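 MDA-kb2 cells (human breast carcinoma, stably carrying an MMTV-luciferase reporter responsive to AR and GR) were plated at 3,000 cells/well and preincubated 5 hr at 37C, then given compound plus R1881 agonist for 16 h. ONE-Glo luminescence was read.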
# [16] = target: Glucocorticoid receptor (Homo sapiens) (UniProt P04150); experiment: qHTS assay to identify small molecule antagonists of the glucocorticoid receptor (GR) signaling pathway (AID 720692; active means well fitted inhibition curve with a large enough effect in the signal ratio in the repeat runs, not every such curve was filed as active; the % refers to the signal ratio)
# Summary of the method: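 HeLa GR-bla cells; cmpd + dex 5 nM final, 18 h 37 C; LiveBLAzer B/G FRET substrate 2 h RT; fluorescence intensity read. Antagonist mode, qHTS.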
# [17] = qHTS assay to test for compound auto fluorescence at 460 nm (blue) in HEK293 cell free culture (AID 720681)
# Summary of the method: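 Test compounds were pinned into cell-free culture medium (DMEM with 10% FBS) and fluorescence was read directly at Ex/Em 405/460 nm. Signals were expressed as fluorescence equivalents of triamterene, with DMSO vehicle as control.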
# [18] = qHTS assay to identify small molecule antagonists of the androgen receptor (AR) signaling pathway using the MDA cell line - cell viability counter screen (AID 743041; further: nearly all actives have a fitted effect of over 45% in size; further: potency means the concentration at half of the fitted maximal effect)
# Summary of the method: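 Viability counter screen run alongside the AR antagonist reporter: cells seeded 5 h before compound, R1881 added, 16 h incubation at 37C without CO2, fluorescent CellTiter-Fluor signal quantified.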
# [19] = target: Androgen receptor (Homo sapiens) (UniProt P10275); experiment: qHTS assay to identify small molecule antagonists of the androgen receptor (AR) signaling pathway (AID 743035; active means well fitted inhibition curve with a large enough effect in the signal ratio in the repeat runs, not every such curve was filed as active; the % refers to the signal ratio; further: potency means the concentration at half of the fitted maximal effect)
# Summary of the method: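 Fluorescence from a beta-lactamase FRET substrate (LiveBLAzer B/G, 2 h, room temperature) measured inhibition of R1881-stimulated signaling in GeneBLAzer AR-UAS-bla HEK293 cells exposed to compound for 16 h at 37C.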
# [20] = target: Androgen receptor (Homo sapiens) (UniProt P10275); experiment: qHTS assay to identify small molecule agonists of the androgen receptor (AR) signaling pathway (AID 743036; active means well fitted activation curve with a large enough effect in the signal ratio in the repeat runs, with a control signal flat, not every such curve was filed as active; the % refers to the signal ratio)
# Summary of the method: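 Following a 4 h settling period, AR-UAS-bla HEK293 cells were dosed with compounds for 16 h at 37C. A 2 h room-temperature incubation with LiveBLAzer B/G FRET substrate preceded the fluorescence measurement.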
# Tags describe the fitted curve by direction and shape or compound fluorescence and quenching.
# Chain of Androgen receptor (Homo sapiens) (P10275 whole entry, looked up): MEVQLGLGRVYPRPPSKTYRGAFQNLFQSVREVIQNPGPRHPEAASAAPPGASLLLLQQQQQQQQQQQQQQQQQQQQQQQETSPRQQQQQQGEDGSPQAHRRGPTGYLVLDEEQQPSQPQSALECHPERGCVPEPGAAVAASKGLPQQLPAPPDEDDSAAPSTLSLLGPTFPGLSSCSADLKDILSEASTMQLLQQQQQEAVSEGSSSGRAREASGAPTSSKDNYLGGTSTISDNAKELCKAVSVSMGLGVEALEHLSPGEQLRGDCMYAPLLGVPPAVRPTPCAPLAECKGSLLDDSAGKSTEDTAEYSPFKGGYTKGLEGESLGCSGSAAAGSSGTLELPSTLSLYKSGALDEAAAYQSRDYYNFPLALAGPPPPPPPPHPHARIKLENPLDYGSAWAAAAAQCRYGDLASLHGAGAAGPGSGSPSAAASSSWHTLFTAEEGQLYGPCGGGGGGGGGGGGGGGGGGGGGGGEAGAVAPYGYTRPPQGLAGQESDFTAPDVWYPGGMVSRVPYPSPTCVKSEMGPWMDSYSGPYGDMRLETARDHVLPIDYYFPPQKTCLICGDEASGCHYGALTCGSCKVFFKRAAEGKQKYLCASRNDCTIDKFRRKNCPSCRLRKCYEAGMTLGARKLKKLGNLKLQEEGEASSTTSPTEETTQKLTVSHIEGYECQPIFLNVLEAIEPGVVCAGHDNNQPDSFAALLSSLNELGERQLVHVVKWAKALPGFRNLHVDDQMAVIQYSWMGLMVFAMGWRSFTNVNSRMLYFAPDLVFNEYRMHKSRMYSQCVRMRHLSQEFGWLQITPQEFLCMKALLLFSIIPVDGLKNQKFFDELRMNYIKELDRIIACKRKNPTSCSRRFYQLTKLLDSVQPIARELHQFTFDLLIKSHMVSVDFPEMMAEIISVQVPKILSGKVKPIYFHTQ
# Chain of Glucocorticoid receptor (Homo sapiens) (P04150 whole entry, looked up): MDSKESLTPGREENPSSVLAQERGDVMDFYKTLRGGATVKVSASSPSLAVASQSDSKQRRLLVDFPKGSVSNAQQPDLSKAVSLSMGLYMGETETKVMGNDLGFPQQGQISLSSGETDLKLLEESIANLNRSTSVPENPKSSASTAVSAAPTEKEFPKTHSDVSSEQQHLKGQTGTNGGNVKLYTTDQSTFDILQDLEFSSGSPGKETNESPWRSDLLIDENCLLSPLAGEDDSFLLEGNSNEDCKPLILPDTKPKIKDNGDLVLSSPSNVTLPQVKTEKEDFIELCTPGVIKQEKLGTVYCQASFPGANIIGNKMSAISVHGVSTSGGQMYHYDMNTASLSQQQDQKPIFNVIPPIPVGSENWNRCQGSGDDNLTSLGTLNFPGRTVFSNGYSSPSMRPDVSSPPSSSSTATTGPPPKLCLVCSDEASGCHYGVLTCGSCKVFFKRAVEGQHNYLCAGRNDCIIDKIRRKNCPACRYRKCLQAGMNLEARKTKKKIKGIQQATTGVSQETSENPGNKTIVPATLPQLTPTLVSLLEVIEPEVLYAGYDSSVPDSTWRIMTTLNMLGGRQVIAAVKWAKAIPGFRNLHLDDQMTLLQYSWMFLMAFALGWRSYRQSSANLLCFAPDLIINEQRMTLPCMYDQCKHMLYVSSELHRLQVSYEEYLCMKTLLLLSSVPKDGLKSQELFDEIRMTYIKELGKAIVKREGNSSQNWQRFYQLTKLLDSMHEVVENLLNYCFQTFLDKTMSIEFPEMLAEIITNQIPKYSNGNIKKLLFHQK
Compound,Potency [1],Potency [2],Potency [3],Potency [4],outcome [5],Potency [6],outcome [7],Potency [8],Potency [9],Potency [10],Potency [11],Potency [12],Potency [13],Potency [14],Potency [15],Potency [16],Potency [17],Potency [18],Potency [19],Potency [20]
Cc1cc2nc3c(=O)[nH]c(=O)nc-3n(C[C@H](O)[C@H](O)[C@H](O)COP(=O)(O)OP(=O)(O)OC[C@H]3O[C@@H](n4cnc5c(N)ncnc54)[C@H](O)[C@@H]3O)c2cc1C,22.4 µM [fluorescent] (active),15.8 µM [fluorescent] (active),inactive,inactive,inactive,12.6 µM [fluorescent] (active),inactive,inactive,inactive,inactive,inactive,inactive,inactive,inactive,inactive,,,,,
COC(=O)[C@H]1[C@H]2C[C@@H]3c4[nH]c5cc(OC)ccc5c4CCN3C[C@H]2C[C@H](OC)[C@@H]1OC,inactive,inactive,inactive,inactive,,inactive,,inactive,inactive,inactive,,inactive,inactive,,,inactive,,,,
O=C(Nc1ccc(Br)cc1)c1cc(Br)c(Br)s1,inactive,inactive,,inactive,inactive,inactive,inactive,,21.3 µM (active),26.6 µM (active),33.5 µM (active),,21.3 µM (active),,,,inactive,inactive,,
Cn1nnnc1SCC1=C(C(=O)O)N2C(=O)[C@@H](NC(=O)[C@H](OC=O)c3ccccc3)[C@H]2SC1,inactive,inactive,,inactive,inactive,inactive,inactive,,inactive,inactive,inactive,inactive,inactive,,,,inactive,inactive,,
Cn1c(O)c(N=NC(N)=S)c2ccccc21,inactive,inactive,,inactive,inactive,inactive,inactive,,inactive,5.31 µM (active),10.6 µM (active),8.41 µM (active),2.68 µM (active),,,,inactive,inactive,,
Cc1cc(/C=C/c2ccc3cc(N(C)C)ccc3[n+]2C)c(C)n1-c1ccccc1,inactive,inactive,,,inactive,inactive,inactive,inactive,inactive,,,,4.56 µM (active),,,,inactive,2.66 µM (active),,
CO[C@@]1(NC(=O)C2SC(=C(C(N)=O)C(=O)O)S2)C(=O)N2C(C(=O)O)=C(CSc3nnnn3C)CS[C@@H]21 (stereo partly drawn),inactive,inactive,,inactive,inactive,inactive,inactive,inactive,,inactive,inactive,inactive,inactive,,,inactive,inactive,inactive,,
COC(=O)CCC(=O)CN,inactive,inactive,,inactive,inactive,inactive,inactive,inactive,inactive,inactive,inactive,,inactive,,,inactive,inactive,inactive,,
O=C1C(=O)c2ncccc2-c2cccnc21,inactive,inactive,inactive,inactive,,inactive,,inactive,inactive,5.96 µM (active),8.41 µM (active),4.22 µM (active),,inactive,inactive,,,inactive,23.9 µM (active),
CC(C)NCC(O)COc1ccccc1-n1cccc1 (stereo not drawn),inactive,inactive,,inactive,inactive,inactive,inactive,inactive,inactive,,inactive,inactive,inactive,,,,inactive,inactive,,
Cc1cc(O)c2c(c1)O[C@@]1(C)CC[C@H]3C(C)(C)CCCC34CO[C@@H]2[C@H]41 (stereo partly drawn),inactive,inactive,,inactive,inactive,inactive,inactive,,23.9 µM (active),13.3 µM (active),10.6 µM (active),13.3 µM (active),,inactive,,,inactive,,,inactive
CC1(S(=O)(=O)O)CC(=O)c2ccccc2C1=O (stereo not drawn),,inactive,inactive,inactive,inactive,inactive,inactive,,inactive,9.44 µM (active),11.9 µM (active),11.9 µM (active),,inactive,29.8 µM (active),,inactive,,,
O=S(O)CNc1ccc(S(=O)(=O)c2ccc(NCS(=O)O)cc2)cc1,inactive,inactive,,inactive,inactive,inactive,inactive,,inactive,inactive,inactive,inactive,inactive,,,,inactive,inactive,,
CC1(C)S[C@@H]2[C@H](NC(=O)[C@H](N)c3ccccc3)C(=O)N2[C@H]1C(=O)OCOC(=O)[C@@H]1N2C(=O)C[C@H]2S(=O)(=O)C1(C)C,inactive,inactive,,inactive,inactive,inactive,inactive,,inactive,inactive,inactive,inactive,inactive,,,,inactive,inactive,,
COc1ccc2c(c1)OC(C)(C)C(c1ccccc1)C2c1ccc(OCCN2CCCC2)cc1 (stereo not drawn),inactive,inactive,,inactive,,inactive,inactive,,,3.76 µM (active),5.31 µM (active),5.96 µM (active),,,,,inactive,,,
O=C(O)[C@@H](O)[C@H](O)[C@H](O)[C@@H](O)C(=O)O (tested in a mixture with another compound),inactive,inactive,,inactive,inactive,inactive,inactive,,inactive,inactive,inactive,inactive,inactive,,,,inactive,inactive,,
